Data: PubChem BioAssay (NCI)
Compounds without any hit were thinned out: in the full panel of roughly 83,000, 20% have a hit.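 Growth was measured after 48 h exposure to one concentration of compound in 96-well plates. Values under 10 count as active.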 Values without a mark were called inactive. The source made the active and inactive calls.

Experiments:
Assay in all cases: NCI-60 one-dose screen, 48 h (100 = growth as untreated, 0 = no growth, -100 = all killed)
Conditions in all cases: 10 µM unless noted
SR leukemia = tested on: SR leukemia
RPMI-8226 leukemia = tested on: RPMI-8226 leukemia
OVCAR-8 ovarian = tested on: OVCAR-8 ovarian
OVCAR-5 ovarian = tested on: OVCAR-5 ovarian
OVCAR-4 ovarian = tested on: OVCAR-4 ovarian
SK-OV-3 ovarian = tested on: SK-OV-3 ovarian
IGROV1 ovarian = tested on: IGROV1 ovarian
OVCAR-3 ovarian = tested on: OVCAR-3 ovarian
HS 578T breast = tested on: HS 578T breast
NCI/ADR-RES ovarian = tested on: NCI/ADR-RES ovarian

Row | SMILES | growth (SR leukemia) | growth (RPMI-8226 leukemia) | growth (OVCAR-8 ovarian) | growth (OVCAR-5 ovarian) | growth (OVCAR-4 ovarian) | growth (SK-OV-3 ovarian) | growth (IGROV1 ovarian) | growth (OVCAR-3 ovarian) | growth (HS 578T breast) | growth (NCI/ADR-RES ovarian)
1 | COc1c(F)ccc(C(=O)Nc2ccc3nc(NC(=O)C4CCCN(S(=O)(=O)c5ccc(Br)c(F)c5)C4)sc3c2)c1F (stereo not given) | 47.2% | 52% | 98.1% | 102% | 75.4% | 102% | 82.2% | 96.8% | 72.8% | 83.4%
2 | Nc1nc(-c2ccccc2)c(N=Nc2ccc(Cl)cc2[N+](=O)[O-])s1 | 99.7% | 94.2% | 91.3% | 101% | 97.2% | 96.5% | 80.5% | 108% | 79.6% | 101%
3 | CN(C)c1ccnc(CNCCSC2(c3ccc(C(F)(F)F)cc3)c3ccccc3C=Cc3ccccc32)c1 | -53% (active) | -48.9% (active) | -77.2% (active) | 1.89% (active) | 13% | 8.64% (active) | 9.31% (active) | -40.5% (active) | -18% (active) | -73.6% (active)
4 | Cc1ccc(S(=O)(=O)c2nc(S(=O)(=O)c3ccc(C)cc3)c(Cl)s2)cc1 | 3.18% (active) | -32.7% (active) | 9.84% (active) | 31.6% | -26.1% (active) | 133% | 44.8% | -87.5% (active) | 86.5% | 29.5%
5 | O=c1oc2ccc(Br)cc2cc1C1=CSc2nc3sc4c(c3c(=O)n2N=C1)CCCC4 | 86.6% | 101% | 99.9% | 102% | 86.1% | 80.3% | 90.8% | 115% | 93.1% | 106%
6 | Cc1cc(C)cc(NC(=O)Cn2cc(COn3nnc4ccccc43)nn2)c1 | 90.1% | 108% | 104% | 102% | 109% | 103% | 104% | 129% | 102% | 102%
7 | CCCCCCCCc1ccc(C(=O)Nc2ccc(C)cc2C(=O)O)cc1C | 88.2% | 82.7% | 93.2% | 115% | 102% | 100% | 98.2% | 108% | 93.1% | 96.3%
8 | CC1(C)CC[C@]2(C(=O)Nc3ccccc3)CC[C@]3(C)C(=CCC4[C@@]5(C)C[C@@H](O)[C@H](O)[C@@](C)(CO)C5CC[C@]43C)C2C1 (stereo not given in full) | 15.2% | 9.08% (active) | 62.7% | 86.2% | 58.9% | 65.5% | 79% | 73.4% | 62.8% | 61.4%
9 | CCOC(=O)COc1c(OC)c(OC)cc2oc(-c3cccc(C(=O)Nc4ccc(Cl)cc4)c3)cc(=O)c12 | 18.4% | 38.5% | 52% | 81.4% | 68.8% | 75.4% | 54.4% | 23.3% | 49.6% | 36.5%
10 | CCCCCCn1c(O)c(N=Nc2nc(-c3cc4ccccc4oc3=O)cs2)c2ccccc21 | 12% | 60.9% | 34.1% | -53.2% (active) | -48.2% (active) | 96.9% | -62.4% (active) | -94.9% (active) | 60.5% | 50.2%
11 | Cn1cc(-c2nnc(N)nc2-c2c[nH]c3ccccc23)c2cccnc21 | 25.2% | 43.5% | 49.7% | 77.8% | 76.8% | 64.6% | 39.5% | 25.9% | 41.4% | 76.3%
12 | Cn1cc(-c2cc3nc(-c4cn(C)c5ncc(Br)cc45)cc(N)n3n2)c2cc(Cl)ccc21 | -28.1% (active) | -4.61% (active) | -54.4% (active) | -81.4% (active) | -59.4% (active) | -69.2% (active) | -73.1% (active) | -54.4% (active) | -36.1% (active) | -58.4% (active)
13 | O=C1c2c(c3c4cc(F)ccc4oc3c3[nH]c4ccc(Br)cc4c23)C(=O)N1O | 4.45% (active) | 34.2% | 19.8% | 108% | 76.6% | 4.35% (active) | 46.3% | 67.2% | -4.24% (active) | 30.7%
14 | Cn1cc(-c2nc(N)nnc2-c2c[nH]c3ccc(F)cc23)c2cccnc21 | 17.8% | 44.7% | 50.3% | 80.2% | 70.7% | 41.3% | 22.3% | 60.7% | 15.1% | 52.1%
15 | Cc1ccc(S(=O)(=O)c2nc(S(=O)(=O)c3ccc(C)cc3)c(N3CCC(O)CC3)s2)cc1 | 15.7% | 53.4% | 75.3% | 104% | 65% | 97.6% | 75.6% | 72.9% | 59.3% | 74.5%
16 | CN(C)c1nc(NCCNS(=O)(=O)c2ccc(C3=Nc4c(N)nc(N)nc4NC(c4ccccc4)C3)cc2)nc(Nc2ccc(F)cc2)n1 (stereo not given) | 1.17% (active) | 4.93% (active) | 42.3% | 75.3% | 38.9% | 80.7% | 32.1% | 45.2% | 46.3% | 92.9%
17 | Cc1cc2nc3c4ccccc4n(CCCN(C)C)c3nc2cc1C | 3.07% (active) | -26.1% (active) | 6.13% (active) | 9.07% (active) | -23.4% (active) | 8.14% (active) | -10.5% (active) | -14.2% (active) | -10.7% (active) | 1.96% (active)
18 | Cc1ccccc1[C@H]1C(C(=O)c2ccc(Cl)cc2)C2(N[C@@H]1c1ccccc1)C(=O)Nc1ccccc12 (stereo not given in full) | -17.1% (active) | -24.2% (active) | -67.9% (active) | -46.6% (active) | 8.21% (active) | -3.38% (active) | 5.88% (active) | -58.4% (active) | -28.8% (active) | -68.2% (active)
19 | CCCCSc1nc(NCCc2c[nH]c3ccccc23)c(C#N)c(-c2ccccc2)n1 | 2.16% (active) | 14.1% | 49.2% | 82.7% | 62.2% | 76.6% | 96% | 55.9% | 39.6% | 22.9%
20 | COc1ccc(NC(=O)[C@H](C)N)cc1C(=O)Nc1cccc(C2CC(=O)c3c(cc(OC)c(OC)c3OC)O2)c1 (stereo not given in full) | 63.8% | 55.3% | 68.8% | 104% | 81.7% | 146% | 98.7% | 91.9% | 95.8% | 86.1%
21 | COc1ccc2c(c1)C(=N/N=C(\C)c1ccc(OC)c(S(N)(=O)=O)c1)C(=O)N2 | 83.2% | 83% | 92.7% | 99.8% | 96.6% | 97.6% | 107% | 106% | 70.3% | 100%
22 | COc1ccc(NC(=O)[C@H](CO)NC(=O)OC(C)(C)C)cc1C(=O)Nc1cccc(C2CC(=O)c3c(cc(OC)c(OC)c3OC)O2)c1 (stereo not given in full) | 25.3% | 23% | 26.3% | 113% | 57.7% | 87.8% | 43.1% | 47.7% | 53.6% | 71.6%
23 | COc1cc(-c2nc3ccc(C)cc3[nH]2)ccc1OCc1nnc(-c2ccc(Br)cc2)o1 | -16% (active) | -12.9% (active) | 28.4% | 92.1% | 10.6% | 59.3% | 64.2% | 39.1% | -4.08% (active) | 71.4%
24 | Nc1nnc(-c2c[nH]c3ccc(Br)cc23)c(-c2c[nH]c3ncc(Br)cc23)n1 | 23.6% | 19.6% | 34.3% | 59% | 33.6% | 37.6% | 22% | 62.4% | 48.8% | 78.6%
25 | COc1cc2oc(-c3cccc(C(=O)Nc4ccc(Cl)cc4)c3)cc(=O)c2c(OCCNC(=O)[C@H](CO)NC(=O)OC(C)(C)C)c1OC | 2.89% (active) | -39.9% (active) | 18.3% | 32% | 36.4% | 93.3% | 25.3% | 17.2% | 26.5% | 64.8%
26 | O=C1/C(=C/C2=Cc3ccccc3OC2)SC(=S)N1c1ccccc1F | 91% | 85.7% | 110% | 108% | 107% | 95.3% | 103% | 109% | 105% | 109%
